# Source: PubChem BioAssay AID1508600 (Functional Genomics Laboratory (NCATS/FGL), 2020)
# Out of some 53,000 sequences screened, about 3,700 (7%) were called active. Only a selection was taken, and actives are over-represented in it overall. A number with no mark means an inactive call.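 How the source made its calls: active means gene knockdowns whose robust z-score for IL-1 alpha signal is at least 2 or at most -2, so actives lie on both sides; inactive means the rest.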
# Assay: Components of the Cytosolic LPS Sensing Pathway: Gene Identification via Genome-wide siRNA Screen;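 further: robust z of the log signal after scaling to non-targeting control siRNA wells of the plate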
# Conditions: RAW264.7 macrophages, IL-1a HTRF, actives lie on both sides, screened at 100 nM (by protocol), cells primed 5 h with Pam3CSK4 first
# How it was run: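 RAW264.7; siRNA 100 nM final, RNAiMAX, 48h 37 degrees C; Pam3CSK4 5 h; LipidA + TransIT-TKO 24 h; IL-1a HTRF; CellTiter-Glo viability; robust z vs negative-control median.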
row,Sequence,z-score
1,GGCCCUAAUUUCAGUAAUATT against Pigv,0.568
2,GGUUAUUGAUGUGACGAUGTT against Rem2,1.36
3,GGAUCAUUUGAAAUUGCUGTT against Dmac2l,2.88 (active)
4,GCUUCCUAACCAGGUUUGATT against 4430402I18Rik,2.1 (active)
5,GGAACAAAAACCAUUGUGATT against Gng7,-1.49
6,GCUGAGUUCAUUGCAAUGCTT against Cyp4a12b,0.274
7,GGUGGAUGAAGAGUAUAAGTT against Phka2,0.338
8,CCCAUGCUAUCAAUCAUUUTT against Olfr308,2.51 (active)
9,CCUUCUUAUUGCUUAACCCTT against Scd3,0.279
10,GGGUUCACGAAAGAGUAAATT against Clcn5,-1.21
11,GCCUUAGGAAAUUCUCAAUTT against Rbm12b2,0.334
12,GGUUCCAUAACCUGUGUCATT against Fbxo28,0.272
13,GCCGAGCUUUUGUGAGUAUTT against Rhobtb2,0.247
14,GGACUUAAAACAGAAAGCATT against Haus1,-2.79 (active)
15,GGCAAGAUGCACAAGACUUTT against Cacna1s,2.6 (active)
16,CCCACUUUCUUUGAUAACUTT against Bcl2l11,0.585
17,GGAAGAAAUGGACCAGCUGTT against Hgh1,-0.416
18,GGAUACUCGGGAUCUAGUATT against Anxa11,-1.44
19,UAGGAACGCACCCAUACAATT against Fam89b,0.555
20,GGAACUUGAAAUCGUAAUUTT against Magohb,-0.121
21,GGAUUUUUAUGAUAGUGACTT against Slc4a1ap,-0.747
22,GGUGGCCGUGAAGAAGAUCTT against Mapk4,-0.902

row,Sequence,z-score
1,GGAAUGGAUCCUGAUGAUATT against Spcs2,-0.877
2,GGAACUGACUCUUGAAAAUTT against Cd14,0.367
3,GUCUUCCCUCAUCCUUUGATT against Cox8a,0.902
4,CCAUAAAUGAGUCUUCAUUTT against Bnip5,-0.0535
5,GCUUCGACAAAAGAAGAUGTT against Ccdc174,-0.373
6,CCUCUAGACCGAAUGAAAATT against Zfyve16,0.472
7,CCCGAGAACAUCUUGUACGTT against Rps6ka4,2.69 (active)
8,GGAGAAACUAUGAUCUUUATT against Mmp13,0.117
9,GGCAAAAUUAGCAUCAAAGTT against Slc22a3,0.577
10,GGUAUGUCUAAGAAAACCATT against Pi4ka,0.173
11,GGGUGACCUAAAGAAUUAATT against Ybx3,0.849
12,AAGCUUCAACAUCAGUUUGTT against Olfr1392,-1.54
13,CGUGCAUGUGUAAGUCAGGTT against Hpvc2,0.68
14,GGUAGUCUGAACACUCUAATT against Msto1,0.427
15,GGAAAACUGCUUUGAGCUGTT against Thap7,2.72 (active)
16,GGUAUCAAGGCUCUGGUGUTT against Ifnlr1,-0.602
17,GGCUGGAUUAUUUUUUCUUTT against Usp4,0.921
18,GGAAUCACAAGGUAUUUUCTT against Spo11,-0.237
19,GGUGAUGGUGUAAAAUACATT against Dab2,4.98 (active)
20,CCAAUCGUAAUGACAAUUCTT against Myo1d,-0.857
21,GGGUGCAUAAGCAAGCUGUTT against Nkiras2,-0.992
22,GGGAUUUGAGCAUCUUUCCTT against Lrrc40,0.571

row,Sequence,z-score
1,CCGAAUUGAAAUCACAAGCTT against Nup43,-1.31
2,GGCUCUGACCAAGAAUGAUTT against Cpsf1,1.27
3,GGUAAAUGACAACUUUCUUTT against Slco6b1,2.92 (active)
4,CCUUCCCUUAAAUGGAACCTT against Slc9a1,1.63
5,GGCCGUUUCACUACCAUUCTT against Ier2,0.259
6,GGUAUACCAAGAAGCUAAGTT against Kctd14,-0.855
7,GGGCUGAAGAUGACUUCAATT against Topors,5.91 (active)
8,GGUAUUGAGUAUCUUAGGUTT against Atf7,-0.543
9,GCUUACUAAGGUGAUAAUGTT against Il17d,0.0918
10,GGAACUUCAUAAACACUUGTT against Oas3,-0.545
11,GGUUUCCAUAUUUGGAUCCTT against Dhx40,0.0331
12,GGUGUCAACAUUGCAUACUTT against Gatad2b,1.62
13,GCUAGCAAGUGAGAUGGAGTT against Mbd3l1,1.58
14,GGAAUCUGAAUUUUUGUGUTT against Commd1,-0.576
15,GGACACAGACCUUUGUUAATT against Lpar6,-0.0566
16,CAUAUUCCUUGCAUUACAATT against Taok3,0.929
17,GGCAAUUCACUGUGAGUAATT against Mettl21a,-2.18 (active)
18,CCCAAAUGAUUGGAUCUGUTT against Cd40lg,0.273
19,GGCCAAUGCCCUUUUUUGATT against Spem2,0.427
20,CCCGCAACAAUAAACCUGATT against Yif1b,-1.36
21,GGAAGGUACCAGGUGAUUGTT against Nmnat3,-1.89
22,CCAUACAUCAGUACUUACCTT against Olfr553,0.477

row,Sequence,z-score
1,GGUUGGGCUGCCAAGUUUGTT against Fdx1,1.96
2,GAUGUCCUUCACCUUUGCCTT against Atp5d,-1.9
3,GCUUUAUGGGAGACAAAGGTT against 1700022I11Rik,2.53 (active)
4,GGUUUUCCUGUUCAAUUCUTT against Olfr586,2.4 (active)
5,GCUACUAAACAGGGUGUGATT against Gpsm3,-2.42 (active)
6,CCGGUUGAGUUCACAGAAUTT against Atad3aos,-2.44 (active)
7,CGUAAACAUUUCCUUCUACTT against Dmbt1,-0.718
8,GGUCAAUUUGGUUUGUGAATT against Cenpa,-0.374
9,GCUCCUCCAGAUACAUGCUTT against Tbrg1,-0.741
10,GGAAGAUCUCAGUGAGCAUTT against Gpcpd1,0.69
11,GGCUGUUUUACAUCAUCCCTT against Ust,-0.227
12,GCAUACAAGACCGUGAUCATT against Psmc4,-2.03 (active)
13,CCAGACUACGGUGCUAAGATT against Defb21,2.49 (active)
14,CCUUUCCUAACUUGAUCACTT against Cbr2,0.443
15,GGUUUUGGCGGAUACUAAGTT against Plin3,-0.24
16,GCUUGGACUGGAGUGAAGCTT against Map6d1,-2.4 (active)
17,GGUAUUACAAGGUCAUAUCTT against Nol12,-0.357
18,GCAGCUGUCCGUAUAUCUUTT against Uxt,0.377
19,GAACGACAACCCGAUAAUGTT against Ttc9c,-0.141
20,GGAUCAUUUCUGGCAAGAGTT against Irf7,-0.379
21,GGUGUGUUAAGGUUUUUAATT against Marchf1,3.68 (active)
22,GGCCGUUUCCUACCUCAUGTT against Cckbr,-1.09

row,Sequence,z-score
1,GGAGAUCCGGAAUUUUUAATT against Per2,-0.0639
2,GGAUGCUUUAACUUCAAACTT against Crebrf,2.56 (active)
3,GGUACAAUGGCACUGUCACTT against Chrna5,-1.29
4,CCUGUAUACUAUCACUUGUTT against Casp8,0.103
5,CGUAUUCUGGUAGUGAAGGTT against Olfr1384,-2.3 (active)
6,CGUGGUUGUACAUAUUUGUTT against Trip10,0.39
7,GGCCAACUAGGGUGUUUGUTT against Tsx,0.182
8,GGUGUUUCAUAUGGUUACUTT against Psma3,-0.94
9,GCUAAAACCCGUUACUUCCTT against Gsta4,0.669
10,CCAUCAGUAUUCACAACAATT against Usp42,-3.12 (active)
11,GGGACAUUAUGCUUAUGACTT against Srsf7,-0.513
12,ACCUGAAUUUGGUGACUGATT against Rdh18-ps,0.368
13,GGACAAAUGACUGGUACCCTT against Gorasp2,-0.314
14,GGGUUUUCAAAGACAAGAUTT against Frmd6,1.47
15,GGAAGUCCACAUUGCUGGUTT against Slc2a9,1.85
16,CCUGAUACUAACAAGGAAATT against Afmid,-0.625
17,CGGAGAGGAUUUCAUCGAATT against Azgp1,0.0877
18,GGAAAAUCGGUUAUCAUAATT against Pde7a,-0.684
19,GGGCAAAUGUAAAAAGACUTT against Fst,1.28
20,GGUAAGUUAAAUGAUGACATT against Ccdc148,-0.896
